PubChem BioAssay
The source made the active and inactive calls.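 The calls were made as follows: active = compounds whose cell count with miR-34 switched on is under 0.7 times the count with it off; inactive = the rest.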

Assay: sensitizers of A549 cells to miR-34 induction, primary screen, imaging, A549 dox-inducible miR-34, nuclei and caspase counts (AID 1347080); also: test concentration not given here
Conditions: A549 miR-34 inducible, Hoechst nuclei count, 48 h
[1] = stronger effect = lower value, cell number ratio, induced over uninduced
[2] = measured here: relative caspase fold change +Dox/-Dox
[3] = measured here: total cells with miR-34 induction, stronger effect = lower value
[4] = measured here: total cells without miR-34 induction

Row | SMILES | fold change [1] | fold change [2] | cell count [3] | cell count [4]
1 | COC(=O)C1=CC[C@@]23CC[C@@H]([C@@](C)(/C=C/C=C(\C)C(=O)O)OC2=O)[C@@]3(OC(C)=O)CC1 | 1.15 (inactive) | 0.682 | 2140 | 1860
2 | [C-]#[N+]c1cc(-c2ccncc2)c(C)[nH]c1=O | 0.91 (inactive) | 1.32 | 5870 | 6450
3 | CCCCC[C@H](O)/C=C/[C@H]1C=CC(=O)[C@@H]1CCCCCCC(=O)OCC | 0.941 (inactive) | 1.83 | 5280 | 5620
4 | C[C@H](N)C(=O)CCCCCC(=O)O | 1.03 (inactive) | 0.642 | 6090 | 5890
5 | CCCCC[C@H](O)/C=C/[C@H]1C2COC(C2)[C@@H]1C/C=C/CCCC(=O)O (stereo not given in full) | 0.903 (inactive) | 0.876 | 5790 | 6410
6 | CN(C)c1cc(NC(=O)CNC(C)(C)C)c(O)c2c1C[C@H]1C[C@@H]3C(C(=O)C(C(N)=O)=C(O)[C@H]3N(C)C)C(=O)C1=C2O (stereo not given in full) | 0.886 (inactive) | 0.781 | 8740 | 9860
7 | CCCCC[C@H](O)/C=C/[C@H]1[C@H](O)CC(=O)[C@H]1CCCCCCC(=O)O | 1.03 (inactive) | 0.989 | 5570 | 5390
8 | CCCCCCCC/C=C\CCCCCCCCCCCCCC(=O)NCCS(=O)(=O)O | 0.871 (inactive) | 0.338 | 5170 | 5940
9 | CCCCC[C@H]1/C=C/[C@@H]2[C@@H](C/C=C\CCCC(=O)O1)[C@@H](O)C[C@H]2O | 0.933 (inactive) | 1 | 4270 | 4580
10 | CCCCCCCCCCCC(=O)NC[C@]1(C)CCC[C@]2(C)c3ccc(C(C)C)cc3CC[C@@H]12 | 0.97 (inactive) | 1.59 | 6180 | 6370
11 | Cc1nc(COP(=O)(O)O)cc(CN(CCN(CC(=O)O)Cc2cc(COP(=O)(O)O)nc(C)c2O)CC(=O)O)c1O.[Mn] | 1.02 (inactive) | 0.746 | 9240 | 9050
12 | CC(C)CCCC(C)NC(C)C (stereo not given) | 0.993 (inactive) | 0.874 | 8610 | 8670
13 | CCCCCC/C=C/C=C\CCCCCCCC(=O)O | 0.985 (inactive) | 0.691 | 5840 | 5920
14 | C=C1C[C@H](O)[C@H](C/C=C\CCCC(=O)O)[C@H]1/C=C/C(=O)CCCCC | 1.11 (inactive) | 1.24 | 5720 | 5160
15 | O=C(O)CCC/C=C\C[C@@H]1[C@@H](CC[C@@H](O)CCc2cccc(C(F)(F)F)c2)[C@H](O)C[C@@H]1O | 0.926 (inactive) | 1.34 | 6330 | 6830
16 | NC1=NC(=O)/C(=C/c2ccc(O)cc2)S1 | 1.06 (inactive) | 1.49 | 6100 | 5780
17 | CCCCC[C@H](O)/C=C/[C@@H]1C(C/C=C\CCCCN(C)C)[C@@H](O)C[C@H]1O (stereo not given in full) | 0.95 (inactive) | 1.02 | 5640 | 5940
18 | COc1cc2c3cc1Oc1c(OC)c(OC)cc4c1[C@@H](Cc1ccc(OC(=O)c5ccc([N+](=O)[O-])cc5)c(c1)Oc1ccc(cc1)C[C@@H]3N(C)CC2)N(C)CC4 | 1.06 (inactive) | 0.897 | 2050 | 1940
19 | CCCCCCCC/C=C/CCCCCCCC(=O)O | 1.1 (inactive) | 0.875 | 6340 | 5750
20 | O=C(O)CCC/C=C\C[C@H]1[C@@H](/C=C/[C@@H](O)CCc2ccccc2)[C@H](O)C[C@@H]1O | 0.9 (inactive) | 0.837 | 5490 | 6100

Row | SMILES | fold change [1] | fold change [2] | cell count [3] | cell count [4]
21 | C[C@@H](O)CCC[C@@H](O)/C=C/[C@@H]1[C@@H](CCCCCCC(=O)O)[C@@H](O)C[C@H]1O | 0.879 (inactive) | 1.31 | 5220 | 5940
22 | CC(C)CC[C@@H](O)[C@@H](C)C1CCC2C3CC=C4C[C@@H](O)CC[C@]4(C)C3CC[C@@]21C (stereo not given in full) | 0.933 (inactive) | 1.03 | 5170 | 5530
23 | CC(C)(C)OC(=O)N1CCC(OCc2nc(-c3ccncc3)no2)CC1 | 1.03 (inactive) | 0.58 | 5600 | 5430
24 | CCCCC/C=C/C/C=C/CCCCCCCC(=O)O | 1.12 (inactive) | 0.989 | 6880 | 6150
25 | CCCCCCCCCCCCCCCCCCCCCCCCC(=O)OC | 1.06 (inactive) | 0.88 | 6850 | 6470
26 | CCCCCCCCCC(=O)CC(=O)N[C@H]1CCOC1=O | 0.908 (inactive) | 0.275 | 6050 | 6660
27 | CCCCC/C=C/C=C1/C=CC(=O)[C@@H]1C/C=C\CCCC(=O)O | 0.952 (inactive) | 1.85 | 5680 | 5960
28 | CCCCC[C@H](O)/C=C/[C@@H]1[C@H]2C[C@H](CCCCC(=O)O)O[C@H]2C[C@H]1O | 0.999 (inactive) | 1.41 | 6310 | 6310
29 | CCCCCCOC(=O)[C@@]1(O)CC2OC1(C)n1c3ccccc3c3c4c(c5c6ccccc6n2c5c31)C(=O)NC4 (stereo not given in full) | 0.758 (inactive) | 1.42 | 4880 | 6430
30 | CC1CCN=C(N)C1 (stereo not given) | 0.966 (inactive) | 0.767 | 6190 | 6410
31 | C#C[C@]1(O)CC[C@H]2[C@@H]3CCC4=CC(=O)CCC4[C@H]3CC[C@@]21CC (stereo not given in full) | 0.961 (inactive) | 0.754 | 6080 | 6330
32 | N[C@@H](CSCCB(O)O)C(=O)O | 1.01 (inactive) | 1.73 | 6340 | 6260
33 | CC(CN1CCC(n2c(=O)[nH]c3cc(Cl)ccc32)CC1)NC(=O)c1ccc2ccccc2c1 (stereo not given) | 1.08 (inactive) | 1.2 | 5810 | 5380
34 | CCCCCCCC/C=C\CCCCCCCC(=O)N[C@@H](CO)C(=O)O | 1.01 (inactive) | 1.73 | 5230 | 5180
35 | CCCCC[C@H](O)/C=C/[C@H]1[C@H](O)CC(=O)[C@@H]1C/C=C\CCCC(=O)OC | 0.938 (inactive) | 1.71 | 5670 | 6040
36 | C#CCCCCCCCCCNC(=O)Oc1cccc(-c2cccc(C(N)=O)c2)c1 | 0.97 (inactive) | 1.13 | 5690 | 5860
37 | C=C1C(=O)O[C@H](CCCCCCCC)[C@H]1C(=O)O | 1.04 (inactive) | 0.706 | 6150 | 5890
38 | CCCc1cc(C(=O)c2ccc(-c3ccccc3)cc2)ccc1OCCCN1CCCc2c(OC(C)(C)C(=O)O)cccc21 | 0.856 (inactive) | 1.42 | 5600 | 6540
39 | CCCCCC(=O)/C=C/[C@H]1[C@H](O)CC(=O)[C@@H]1CCCCCCC(=O)O | 1.03 (inactive) | 1.35 | 5840 | 5690
40 | CC(C)=CCC/C(C)=C/CC/C(C)=C/CC[C@]1(C)CCc2cc(O)cc(C)c2O1 | 0.922 (inactive) | 1.06 | 5270 | 5720

Row | SMILES | fold change [1] | fold change [2] | cell count [3] | cell count [4]
41 | O=C1C(c2ccccc2)N(c2ccc(Br)cc2)C(=O)N1c1ccc(Br)cc1 (stereo not given) | 0.936 (inactive) | 0.667 | 5960 | 6370
42 | CC(C)(C)OC(=O)Nc1cccc2[nH]ccc12 | 0.913 (inactive) | 0.676 | 4970 | 5440
43 | CCCCC[C@](C)(O)/C=C/[C@H]1[C@H](O)CC(=O)[C@@H]1C/C=C\CCCC(=O)O | 0.915 (inactive) | 1.22 | 5410 | 5910
44 | O=C(CCCCCc1ccccc1)c1nc2ncccc2o1 | 1.06 (inactive) | 0.866 | 5480 | 5190
45 | CC/C=C\C/C=C\C/C=C\C/C=C\CCCCCCC(=O)OCC | 0.858 (inactive) | 2.1 | 5560 | 6480
46 | O=C(O)CCCCCC[C@@H]1C(=O)NC(=O)N1CCC(O)C1CCCCC1 (stereo not given in full) | 1.01 (inactive) | 2.01 | 5520 | 5460
47 | CCCCCCCCCCCCCCCC(=O)N[C@H](C)CO | 0.916 (inactive) | 0.934 | 5780 | 6310
48 | CC/C(=C\C(=N/O)C(N)=O)C(C)[N+](=O)[O-] (stereo not given) | 1.05 (inactive) | 1.1 | 6540 | 6230
49 | O=C(O)CCC/C=C\C[C@H]1C(=O)C=C[C@@H]1/C=C/[C@@H](O)CCc1ccccc1 | 0.944 (inactive) | 0.959 | 5880 | 6220
50 | CCCCCCCCCCCCCCCCCCCCCCC(=O)OCC | 0.908 (inactive) | 0.513 | 4740 | 5220
51 | O=C(O)CCCCCCC1C(=O)N(Cc2ccccc2)C(=O)N1NCC(O)C1CCCCC1 (stereo not given) | 0.813 (inactive) | 2.25 | 5360 | 6590
52 | O=C(O)CCC/C=C\C[C@@H]1[C@@H](CC[C@@H](O)CCc2ccccc2)[C@H](O)C[C@@H]1O | 0.863 (inactive) | 1.41 | 5880 | 6810
53 | CCCCC/C=C\C/C=C\C/C=C\C/C=C\CCCCN1C(=O)C=CC1=O | 0.86 (inactive) | 0.663 | 5540 | 6440
54 | CC(C)=CCC/C(C)=C/CC/C(C)=C/CSc1ccccc1C(N)=O | 0.994 (inactive) | 0.741 | 5740 | 5780
55 | CCCCCCCCCCCCCCCC(=O)OC[C@@H](O)COP(=O)(O)O | 0.985 (inactive) | 0.427 | 5760 | 5850
56 | C=C1C[C@@H](O)[C@H](/C=C/[C@@H](O)CCCCC)[C@H]1C/C=C\CCCC(=O)O | 0.899 (inactive) | 1.24 | 5620 | 6250
57 | CCCCCC(=O)/C=C/[C@@H]1[C@H](C/C=C\CCCC(=O)O)[C@H](O)C[C@H]1O | 0.99 (inactive) | 3.22 | 5630 | 5690
58 | CCCCC[C@H](O)/C=C/[C@@H]1[C@@H](C/C=C/CCCC(=O)O)[C@H](O)C[C@H]1O | 0.95 (inactive) | 1.55 | 5260 | 5540
59 | CC/C=C\C/C=C\C/C=C\CCCCCCCC(=O)N[C@@H](Cc1ccc(O)cc1)C(=O)O | 0.852 (inactive) | 2.46 | 5060 | 5940
60 | CCCCC/C=C\C/C=C\C/C=C\C/C=C\CCCCNC(=O)c1ccc(O)cc1 | 0.937 (inactive) | 0.908 | 5740 | 6120
